Hit rate of the full screen: of about 290,000 compounds, about 1,800 (0.62%) were called active. The sample as a whole holds a higher share of actives than the screen did. A number with no mark means an inactive call. Rule as the data show it: active = inhibition above about 50%; inactive = the rest.

In PubChem BioAssay AID1566 (Sanford-Burnham Center for Chemical Genomics, 2009) one finds inhibition data, which are given here for 28 compounds.

The nature of this experiment: NOD2 signaling inhibitors, cell-based, luminescence, uHTS, HEK293 (AID 1566). To be noted: HEK293 NOD2/NF-kB luciferase reporter, at 4 µM, stronger effect = higher value.
Consider `CCOc1ccc(N2C(N)=NC(N)=NC2(C)C)cc1`, for which the inhibition is -5.6%.
Turning to `Cc1sc(NC(=O)CCC(=O)O)c(C(N)=O)c1-c1ccccc1`, the inhibition was -3.9%.
The value for `C=CCN=C1NN=C(c2ccc3c(c2)OCCO3)CS1` was 37.7%; that for `O=c1cc(CSc2nc3ccccc3c(=O)[nH]2)c2ccc(O)cc2o1` was 70.3% (active).
The value for `CC(=O)Nc1cc2ccccc2oc1=O` was 9%; that for `CCN1CCN(Cc2ccc(NC(=O)c3ccc(C)c(NC(=O)c4cccc5[nH]ccc45)c3)cc2C(F)(F)F)CC1` was -20.7%.
`COc1ccccc1CN1CCNC(=O)C1CC(=O)NCCCN1CCCC1=O` (stereo not drawn): the inhibition is -4.3%.
On to `COc1ccc(-n2c3c(cc(C#N)c2=O)C(=O)CCC3)cc1`, for which the inhibition was 6.2%.
The value for `CN(C)CCNC(=S)NC1CCCCC1` was 8.6%.
The value for `N#CC1=C(SCc2ccccc2)NC(=O)CC1c1cccc(O)c1` (stereo not drawn) was 12.9%.
With `O=C(/C=C/Nc1ccccc1Br)c1ccccn1`, the inhibition was 60% (active).
`O=C(O)c1ccc(/C=C2\CCCc3c2nc2ccccc2c3C(=O)O)cc1`: the inhibition was 8.2%.
The value for `Cc1ccc2[nH]c3c(N4CCN(Cc5ccc6c(c5)OCO6)CC4)ncnc3c2c1` was 49.8%.
For the compound `c1ccc2c(c1)nc(-c1ccncc1)n2CCNc1nc(CN2CCCCC2)cs1`, the inhibition was 18.5%.
For the compound `CC1CCCC(NCC(O)COC(c2ccc(F)cc2)c2ccc(F)cc2)C1C` (stereo not drawn), the inhibition was 0.7%.
In the case of `Cc1nnc(SCC(=O)Nc2ccc([N+](=O)[O-])cc2)n1CC1CCCO1` (stereo not drawn), the inhibition is 2.5%.
In the case of `CNc1nc2cc([N+](=O)[O-])c([N+](=O)[O-])cc2nc1NC`, the inhibition was 18.9%.
The result for `Cc1cc(C)c(N=C2C(=O)Nc3ccccc32)c(C)c1` reads 22.5%; that for `O=C(CSc1nncc(=O)[nH]1)Nc1cccc([N+](=O)[O-])c1`, 67.8% (active); that for `CC(NS(=O)(=O)c1ccc(Cl)cc1)C(=O)N1CCOCC1` (stereo not drawn), -4.3%.
For `Cc1onc(-c2ccccc2)c1NC(=O)N(CCC(=O)O)Cc1ccccc1`, the inhibition was 15.3%.
The value for `CCOC(=O)C1CCN(S(=O)(=O)c2cc(C(=O)OC)n(C)c2)CC1` was 18.2%.
The result for `CCOc1ccc(C(=O)N/N=C(\c2ccccc2)c2ccccn2)cc1` reads -82%; that for `CCOc1ccccc1C(=O)OCC(=O)NCCNC(=O)COC(=O)c1ccccc1OCC`, -4.3%.
The value for `CC1Cc2ccccc2N1c1ncnc2nc[nH]c12` (stereo not drawn) was 1.3%.
On to `O=C(CCCn1c(=S)[nH]c2cc3c(cc2c1=O)OCO3)N1CCN(c2ccccc2)CC1`, for which the inhibition is 12.2%.
The value for `CCCOc1ccc(/C=N/Nc2ccccc2[N+](=O)[O-])c(O)c1` was 42.2%.
As for `CN1C(=O)C2(C(C#N)=C(N)N(c3cc(Cl)cc(Cl)c3)C3=C2C(=O)CCC3)c2ccccc21` (stereo not drawn), the inhibition was 53% (active).
